By inhibition is commonly meant the relative decrease from the control value, in per cent.

Three molecules from PubChem BioAssay can be followed below.

Experiment [1] can be described thus: stimulators of nuclear beta-catenin in C2C12, primary screen, imaging, WNT3A-conditioned medium, mouse C2C12, NPC library (AID 1117326; in the data active = nuclear beta-catenin stimulation mostly above about 4.2%, no sharp cut-off; inactive = mostly below about 10%). Conditions: stronger effect = higher value.
A short description of experiment [2]: stimulators of insulin release from INS-1E, primary screen, cell-based, 5 mM glucose, NPC library (AID 1117329;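 active = compound raises insulin release from rat beta cells at 5 mM glucose, no numeric limit stated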). The note with it: rat INS-1E insulin secretion, at 10 µM, stronger effect = higher value.
Experiment [3] is described as follows: growth inhibition of GSK3B-pretreated HCT116 cells – cell-based, CellTiter-Glo, 0.2 to 20 µM (AID 1117336;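 active = compounds lowering colon cancer cell viability after pretreatment blocking the GSK3B kinase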). Conditions: HCT116 viability after GSK3B inhibitor, at 20 µM, stronger effect = higher value.
Experiment [4] is described as follows: inhibition of endothelial tube formation, primary screen, imaging, VEGF stimulated, CD31 staining, tube area, NPC library (AID 1117340;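 active = compound that reduces growth-factor-driven endothelial tube area in a mixed cell culture, no cutoff stated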). Conditions: VEGF-stimulated ADSC/ECFC co-culture, at 10 µM, stronger effect = higher value.
The nature of experiment [5]: glucagon-like peptide 1 release enhancers, primary assay, NCI-H716 cell line, NPC library (AID 1117341;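 active = compound raises GLP1 secretion from the human gut endocrine cells, with no numeric limit stated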). The note with it: NCI-H716 cells, at 10 µM, stronger effect = higher value.
A short description of experiment [6]: HCT116 colon cancer cell growth inhibition, primary screen, CellTiter-Glo luminescence, NPC library (AID 1117342;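 active = compounds that lower survival of HCT116 colon cancer cells in the luminescence readout, no numeric limit stated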). The note with it: at 20 µM (top of the series). (In ATP-based viability assays light output follows the ATP content of the culture.)
Experiment [7] is described as follows: CellTiter-Glo luminescent readout of SW480 viability loss, NPC library primary (AID 1117343;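 active = compounds that lower viability of the colon cancer cells in the luminescence readout, with no numeric limit stated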). The note with it: CellTiter-Glo luminescence; at 20 µM (top of the series).
A short description of experiment [8]: decreased DLD-1 cellular survival, CellTiter-Glo luminescent readout, NPC compound collection, primary HTS (AID 1117346;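 active = compounds that lower survival of DLD-1 colon cancer cells in the luminescence readout, no cutoff given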). The note with it: DLD-1 viability, CellTiter-Glo luminescence; at 20 µM (top of the series).
Experiment [9] addresses 6-phosphogluconate dehydrogenase, decarboxylating (Homo sapiens) (UniProt P52209). Kind of experiment: 6PGD enzyme inhibitors, primary screen, biochemical, human, recombinant enzyme, NADPH absorbance (AID 1159550;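 active = at least 20% inhibition of 6-phosphogluconate dehydrogenase activity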). The note with it: recombinant 6PGD, NADPH absorbance 341 nm; at 10 µM; stronger effect = higher value.
The nature of experiment [10]: differential killing of epithelial or mesenchymal cells, primary screen, imaging, PC-3E GFP, TEM4-18 mCherry, co-culture (AID 1345086;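 active = compounds killing one labelled cell type while sparing the other, by normalised counts and ratio limits, not self-fluorescent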;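 as to all read-outs here: cells exposed to compound for 72 h before imaging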;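 as to red/green cell ratio (normalised): normalised mesenchymal count divided by normalised epithelial count so high means epithelial killing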). Conditions: imaging cell counts, at 1 µM; for red/green cell ratio (normalised): actives lie on both sides, counts scaled to control wells, 1 = unselective.
The nature of experiment [11]: sensitizers of A549 cells to miR-34 induction, primary screen, imaging, A549 dox-inducible miR-34, nuclei and caspase counts (AID 1347080). The note with it: A549 miR-34 inducible, Hoechst nuclei count, 48 h.
Experiment [12] can be described thus: survival rescue of mitochondrial mutant cells in low glucose, primary screen, MELAS cybrids, Rieske KO mouse fibroblasts, CellTiter-Glo (AID 1508586;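 active = mean z-score across replicates of 1.96 or higher in either the MELAS or the Rieske mutant cell line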;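 also: z relative to plate mean and SD of compound and empty wells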).
The target of experiment [13] is NAD(+) hydrolase SARM1 (Homo sapiens) (UniProt Q6SZW1). Kind of experiment: SARM1 TIR NADase inhibitors, cell lysate, NAD-Glo luminescence (AID 1508614;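 active = compound whose remaining NAD level is above about 45 nM, limit read from the data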;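 also: higher remaining NAD means stronger inhibition of SARM1 NADase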). The note with it: SAM-TIR HEK293T lysate NADase, at 1 µM, stronger effect = higher value.
Chain of NAD(+) hydrolase SARM1 (Homo sapiens) (Q6SZW1 whole entry, looked up, the tested form may be a part): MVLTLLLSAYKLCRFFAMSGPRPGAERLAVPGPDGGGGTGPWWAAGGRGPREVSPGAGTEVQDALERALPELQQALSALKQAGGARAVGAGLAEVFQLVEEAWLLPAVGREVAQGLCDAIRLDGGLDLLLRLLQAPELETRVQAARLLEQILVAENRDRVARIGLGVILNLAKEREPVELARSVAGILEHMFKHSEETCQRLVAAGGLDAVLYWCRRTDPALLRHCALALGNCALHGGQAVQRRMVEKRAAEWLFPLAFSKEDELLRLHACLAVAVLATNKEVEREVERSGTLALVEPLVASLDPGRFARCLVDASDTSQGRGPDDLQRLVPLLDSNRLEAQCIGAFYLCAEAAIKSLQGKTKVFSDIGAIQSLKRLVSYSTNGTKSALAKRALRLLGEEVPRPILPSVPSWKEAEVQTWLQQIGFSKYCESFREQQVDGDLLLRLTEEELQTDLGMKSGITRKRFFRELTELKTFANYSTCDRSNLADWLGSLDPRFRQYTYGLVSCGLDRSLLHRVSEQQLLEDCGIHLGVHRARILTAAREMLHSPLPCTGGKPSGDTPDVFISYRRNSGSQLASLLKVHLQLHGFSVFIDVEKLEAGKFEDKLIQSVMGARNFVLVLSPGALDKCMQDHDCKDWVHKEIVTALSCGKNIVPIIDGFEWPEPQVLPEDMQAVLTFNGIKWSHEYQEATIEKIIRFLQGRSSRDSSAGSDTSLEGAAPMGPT
The target of experiment [14] is Mitogen-activated protein kinase 7 (Homo sapiens) (UniProt Q13164). The experiment is described as follows: ERK5 transactivation activators in reporter cells, primary screen, cell-based, HTS (AID 1508626;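 active = luciferase signal above three times the same-plate solvent-only control wells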;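 also: luciferase driven by Gal4-ERK5 fusion binding five Gal4 sites before minimal TATA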). Conditions: HeLa Gal4-ERK5 transactivation, 18 h, at 5 µM, stronger effect = higher value.
Chain of Mitogen-activated protein kinase 7 (Homo sapiens) (Q13164 whole entry, looked up, the tested form may be a part): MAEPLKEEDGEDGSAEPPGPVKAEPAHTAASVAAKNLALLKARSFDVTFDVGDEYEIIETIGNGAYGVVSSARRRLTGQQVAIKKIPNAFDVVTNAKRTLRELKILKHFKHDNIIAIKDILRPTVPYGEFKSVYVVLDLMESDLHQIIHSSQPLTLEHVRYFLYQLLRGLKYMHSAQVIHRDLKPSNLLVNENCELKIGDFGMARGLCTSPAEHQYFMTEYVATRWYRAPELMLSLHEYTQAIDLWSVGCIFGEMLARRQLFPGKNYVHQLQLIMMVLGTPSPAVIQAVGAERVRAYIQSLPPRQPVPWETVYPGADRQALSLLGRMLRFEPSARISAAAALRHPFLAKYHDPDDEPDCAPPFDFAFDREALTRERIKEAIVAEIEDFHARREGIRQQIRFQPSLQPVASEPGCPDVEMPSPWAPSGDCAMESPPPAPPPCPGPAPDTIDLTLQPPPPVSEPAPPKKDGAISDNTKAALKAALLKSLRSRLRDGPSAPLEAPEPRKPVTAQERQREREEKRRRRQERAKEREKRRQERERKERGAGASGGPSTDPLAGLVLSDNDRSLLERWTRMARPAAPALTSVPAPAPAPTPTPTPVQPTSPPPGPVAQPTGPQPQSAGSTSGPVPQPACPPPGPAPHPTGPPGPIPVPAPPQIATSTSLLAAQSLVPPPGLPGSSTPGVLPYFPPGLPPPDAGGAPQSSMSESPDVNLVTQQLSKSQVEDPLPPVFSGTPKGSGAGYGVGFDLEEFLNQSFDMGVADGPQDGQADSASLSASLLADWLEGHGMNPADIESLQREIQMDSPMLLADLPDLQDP
For experiment [15], the system named is F380Y. Kind of experiment: modulators of BK channel variants, profiling panel, selectivity assay, cell-based, U2OS BacMam, thallium flux, beta subunits (AID 1259406).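 Also: initial slope of Thallos dye fluorescence rise after thallium is added; log ratio against the mean of 0.3% DMSO vehicle wells on the same plate.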 Conditions: at 30 µM.
Experiment [16] concerns F380Y/beta2Delta. The experiment is described as above. The note with it: at 30 µM.
The target of experiment [17] is Calcium-activated potassium channel subunit alpha-1 (Homo sapiens) + Leucine-rich repeat-containing protein 26 (Homo sapiens) (UniProt Q12791+Q2I0M4). Described as above. Conditions: F380Y/Slo1WT/gamma1, at 30 µM.
Chain of Calcium-activated potassium channel subunit alpha-1 (Homo sapiens) + Leucine-rich repeat-containing protein 26 (Homo sapiens) (Q2I0M4 whole entry, looked up, one chain of several): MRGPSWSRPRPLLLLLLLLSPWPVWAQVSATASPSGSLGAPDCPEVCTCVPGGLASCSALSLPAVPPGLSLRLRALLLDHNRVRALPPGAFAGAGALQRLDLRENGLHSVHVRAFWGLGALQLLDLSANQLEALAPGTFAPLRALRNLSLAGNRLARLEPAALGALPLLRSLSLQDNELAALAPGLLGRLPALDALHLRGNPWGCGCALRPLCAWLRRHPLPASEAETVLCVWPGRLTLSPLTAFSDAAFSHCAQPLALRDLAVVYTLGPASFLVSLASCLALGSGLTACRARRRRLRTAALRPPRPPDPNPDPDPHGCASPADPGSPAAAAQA
Experiment [18] deals with R275C. Described as above. The note with it: at 30 µM.
The subject of experiment [19] is R275C/beta1. The description is as above. The note with it: at 30 µM.
In experiment [20] the test system is R275C/beta2Delta. The description is as above. Conditions: at 30 µM.
Where [21] appears, read: measured here: epithelial PC-3E GFP cell survival.
Where [22] appears, read: measured here: mesenchymal TEM4-18 mCherry cell survival.
The mark [23] stands for this setting: MELAS cybrid survival, CellTiter-Glo 48 h, stronger effect = higher value.
[24] abbreviates: Rieske KO mouse fibroblast survival, CellTiter-Glo 72 h.

Where “and” joins values, the source holds several entries; their conditions need not be identical. Equal values may be shown once. Calls of active or inactive are those of the source.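 The calls were made as follows, unless noted: active = thallium flux through the channel raised or lowered by more than 3 SD from vehicle-only wells, actives on both sides; inactive = the rest.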

Chain of 6-phosphogluconate dehydrogenase, decarboxylating (Homo sapiens) (P52209 whole entry, looked up): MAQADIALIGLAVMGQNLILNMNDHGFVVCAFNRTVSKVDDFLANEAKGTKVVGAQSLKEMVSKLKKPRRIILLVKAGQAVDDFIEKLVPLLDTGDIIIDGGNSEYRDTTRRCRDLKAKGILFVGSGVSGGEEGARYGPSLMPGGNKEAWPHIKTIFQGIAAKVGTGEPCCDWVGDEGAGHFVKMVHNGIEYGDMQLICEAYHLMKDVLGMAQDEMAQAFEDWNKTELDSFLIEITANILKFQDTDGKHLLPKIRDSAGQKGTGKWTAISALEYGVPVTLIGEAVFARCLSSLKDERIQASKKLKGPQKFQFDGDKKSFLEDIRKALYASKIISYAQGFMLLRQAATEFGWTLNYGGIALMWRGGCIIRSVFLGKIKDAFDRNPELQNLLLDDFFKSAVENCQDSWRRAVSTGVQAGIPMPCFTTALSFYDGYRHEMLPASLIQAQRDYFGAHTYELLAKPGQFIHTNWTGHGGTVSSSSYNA

Regarding `CC(C)(C)NCC(O)c1cc(O)cc(O)c1` (stereo unspecified), the nuclear beta-catenin stimulation in [1] (at 10 µM) was 1.5% (inactive); in [1] (stimulation, at 2 µM) it was 3.1%. Further, in [2], the insulin secretion stimulation is -1% (inactive). For the same molecule, the viability decrease in [3] is -25.1% (inactive). The tube area decrease in [4] is -9.7% (inactive). Moreover, in experiment [5], the GLP1 secretion stimulation was 1.4% (inactive). For the same molecule, the inhibition of viability in [6] was 3.9% (inactive). Besides, the viability decrease (inhibition) was 20.2% (inactive) in [7] and -3.5% (inactive) in experiment [8]. Besides, the inhibition in [9] was -13.6% (inactive). In addition, the red/green cell ratio (normalised) in experiment [10] is 1.28 (inactive). In addition, the results for the normalised cell number in experiment [10] (setting [21]) and in [10] (setting [22]) were 0.91 and 1.16, respectively. Also, the cell count in [11] (measured here: total cells without miR-34 induction) is 10100 and 11300 and 12600. Besides, the figures for the z-score in experiment [12] (setting [23]) and in experiment [12] (setting [24]) were -0.672 (inactive) and -0.203, respectively. Besides, the remaining NAD in experiment [13] was 10 nM (inactive). For the same molecule, in experiment [14], the luciferase signal was 108 AU (inactive). The log fold change Tl+ flux in experiment [15] is 0.00388 (inactive); in experiment [16] it was 0.0185 (inactive); in experiment [17] it was 0.00552 (inactive); in [18], 0.00159 (inactive); in experiment [19], -0.00541 (inactive); in experiment [20], -0.00466 (inactive).
For the molecule `OCCN1CCN(CCCN2c3ccccc3Sc3ccc(Cl)cc32)CC1`, the nuclear beta-catenin stimulation is 73.5% (active) in experiment [1] (at 10 µM) and 2.8% in [1] (stimulation, at 2 µM). In addition, in experiment [2], the insulin secretion stimulation is 3.5% (inactive). Besides, the viability decrease in experiment [3] is 99.5% (active). Moreover, the tube area decrease in [4] was 104% (active). In addition, the GLP1 secretion stimulation in experiment [5] was 45% (active). Also, the inhibition of viability in experiment [6] was 100% (active). Further, the viability decrease (inhibition) was 116% (active) in [7] and 101% (active) in experiment [8]. In addition, the inhibition in experiment [9] is 10.3% (inactive). Besides, in experiment [10], the red/green cell ratio (normalised) was 1.35 (inactive). Also, the normalised cell number was found to be 0.97 in experiment [10] (setting [21]) and 1.32 in [10] (setting [22]). The z-score in [12] (setting [23]) was 0.299 (inactive); in experiment [12] (setting [24]) it was 0.539. Besides, in [13], the remaining NAD was 10 nM (inactive). Also, in [14], the luciferase signal is 44 AU (inactive). The log fold change Tl+ flux was 0.23 (active) in [15]; 0.336 (active) in [16]; -0.0145 (inactive) in experiment [17]; -0.201 (active) in experiment [18]; 0.341 (active) in experiment [19]; -0.0309 (inactive) in [20].
For the molecule `CCOC(=O)[C@H](CCc1ccccc1)N[C@@H](C)C(=O)N1Cc2ccccc2C[C@H]1C(=O)O`, the nuclear beta-catenin stimulation in experiment [1] (at 10 µM) is 2.5% (inactive); in experiment [1] (stimulation, at 2 µM), 0.3%. Also, the insulin secretion stimulation in experiment [2] is 0.7% (inactive). Moreover, the viability decrease in experiment [3] was -30.1% (inactive). In experiment [4], the tube area decrease is -10% (inactive). The GLP1 secretion stimulation in [5] was 2.9% (inactive). Besides, the inhibition of viability in experiment [6] was 3.6% (inactive). The viability decrease (inhibition) in [7] is 28.5% (inactive); in experiment [8], 6% (inactive). Moreover, the inhibition in experiment [9] was -10.1% (inactive). Moreover, in experiment [10], the red/green cell ratio (normalised) is 0.95 (inactive). For the same molecule, the normalised cell number in experiment [10] (setting [21]) was 1.17; in experiment [10] (setting [22]), 1.12. Further, in experiment [11] (measured here: relative caspase fold change +Dox/-Dox), the fold change is 1.45 and 1.07 and 4.39. Besides, the z-score in [12] (setting [23]) is 0.64 (inactive) and 0.208 (inactive); in experiment [12] (setting [24]), -0.486 and -0.81. Further, in experiment [13], the remaining NAD was 10 nM (inactive). Besides, the luciferase signal in [14] is 64 AU (inactive). Also, the log fold change Tl+ flux in experiment [15] was 0.032 (inactive); in experiment [16], 0.0255 (inactive); in [17], 0.0143 (inactive); in experiment [18], -0.00535 (inactive); in [19] it was 0.0226 (inactive); in experiment [20] it was 0.0266 (inactive).
